From ChEMBL document CHEMBL1156829
Over roughly 5,400 compounds, “IFI” has its median near 2; the highest 2% begin near 22. The entries come from a sample that favours the highest values as a whole.

Test: NOVARTIS: Inhibition Frequency Index (IFI) - the number of HTS assays where a compound showed > 50% inhibition/induction, expressed as a percentage of the number of assays in which the compound was tested.
Assay type: functional

Compared with `CCCCOc1ccc(C(=O)Oc2ccccc2-c2nc3cc(C)ccn3c2NC(C)(C)CC(C)(C)C)cc1`, `CCc1ccc(-n2c(C(CC)N(CCC(C)C)C(=O)Nc3ccc(Cl)c(Cl)c3)nc3ccccc3c2=O)cc1` (configuration not stated) is higher in IFI: 4.67% for the first, 6.67% for the second.

Compared with `COc1ccc(/C=C/c2nc(=O)c3ccccc3o2)cc1`, `Brc1ccc(C=NNc2nc3ccccc3[nH]2)cc1` is higher in IFI: 0% for the first, 9.02% for the second.

First: O=C(COc1ccccc1Cl)OCc1cc(=O)n2nc(C3CC3)sc2n1
Second: C=CCSc1nc2sc3c(c2c(=O)n1-c1ccccc1)CCN(C)C3
The IFI of the first is lower: 0% for the first, 7.55% for the second.

Going from `CCSCCOC(=O)C1=C(C)NC2=C(C(=O)CCC2)C1c1ccc(OC)c(Br)c1` (configuration not stated) to `COC(=O)C1=CNC=C(C(=O)OC)C1c1cc(OC)c(OC)c(OC)c1`, the IFI rises from 2.33% to 2.38%.

Compared with `CC(C)CN(C(C(=O)NC(CN1CCCC1)c1ccccc1)c1ccccc1)S(=O)(=O)c1ccccn1` (configuration not stated), `COc1cc(C(=O)NCCc2ccccn2)ccc1OC1CCN(CC(c2ccccc2)c2ccccc2)CC1` is lower in IFI: 1.96% for the first, 1.37% for the second.

Going from `CCCCCC[P+](N(CCC)CCC)(N(CCC)CCC)N(CCC)CCC` to `CCCN(CCC)[P+](CCC)(c1ccc([P+](CCC)(N(CCC)CCC)N(CCC)CCC)cc1)N(CCC)CCC`, the IFI falls from 29.1% to 3.7%.

Compared with `CCCCNC(=O)C(CC)Sc1nnc(-c2ccc(C)cc2)c(-c2ccc(C)cc2)n1` (configuration not stated), `CN(C)CCNc1ncc(C(=O)NCc2ccccc2)c(NCCc2ccccc2)n1` is higher in IFI: 0% for the first, 1.92% for the second.

Going from `O=C(Cc1ccccc1)Nc1ccc(C(=O)Nc2ccc(-c3nc4ccc(NC(=O)c5ccc(NC(=O)Cc6ccccc6)cc5)c(Cl)c4[nH]3)cc2)cc1` to `COc1ccc(C(=O)Nc2ccc(-c3nc4ccc(NC(=O)c5ccc(OC)cc5)cc4[nH]3)cc2)cc1`, the IFI rises from 7.58% to 12.8%.

Going from `Nc1nc(Nc2cccc(Cl)c2)n[nH]1` to `OCCCNc1cc(-c2ccnc(Nc3cccc(Cl)c3)n2)ccn1`, the IFI rises from 1.07% to 30.8%.

Going from `OCCCNc1cc(-c2ccccn2)nc(-c2ccccn2)n1` to `COc1cccc(-c2ccc(O)c(CN(C)CC(O)c3ccccc3)c2)n1` (configuration not stated), the IFI falls from 15.4% to 2.56%.

Compared with `Cc1nc2ccc(Cl)cc2c(O)c1I`, `CCCc1c(C)nc2ccc(Br)cc2c1O` is higher in IFI: 0.752% for the first, 3.03% for the second.

Compared with `CC(=O)N(C1=C(N(C)C)C(=O)c2ccccc2C1=O)c1ccc(F)cc1`, `CC(=O)N(C1=C(N(C)C)C(=O)c2ccccc2C1=O)c1ccc(Cl)c(Cl)c1` is lower in IFI: 31.1% for the first, 7.69% for the second.

First: CC(=O)N(C1=C(N2CCOCC2)C(=O)c2ccccc2C1=O)c1ccc(I)cc1
Second: CC(=O)N(C1=C(N2CCOCC2)C(=O)c2ccccc2C1=O)c1ccc(F)cc1
The IFI of the first is lower: 18.7% for the first, 24.7% for the second.

First: CC(=O)N(C)C1=C(N2CCCCCC2)C(=O)c2ccccc2C1=O
Second: CC(=O)N(C)C1=C(N2CCCC2)C(=O)c2ccccc2C1=O
The IFI of the first is higher: 22.5% for the first, 0% for the second.

Compared with `CC(=O)N(C)C1=C(N2CCOCC2)C(=O)c2ccccc2C1=O`, `CC(=O)N(C1=C(N2CCCC2)C(=O)c2ccccc2C1=O)c1ccc(F)cc1` is lower in IFI: 22.1% for the first, 8.11% for the second.

Compared with `CC(=O)N(C1=C(N(C)C)C(=O)c2ccccc2C1=O)c1cc(C)cc(C)c1`, `Cn1c2c([n+](C)c1CCl)C(=O)c1ccccc1C2=O` is higher in IFI: 15.4% for the first, 35.7% for the second.

Going from `Cc1c(-c2ccccc2)c2ccccc2n1CCc1ccc(C)[n+](C)c1` to `Cc1nc([P+](c2ccccc2)(c2ccccc2)c2ccccc2)c(N2CCCCC2)o1`, the IFI rises from 1.22% to 9.09%.

`COC(=O)c1sc(-c2ccccc2)cc1NC(=O)c1ccc(S(=O)(=O)N2CCCCCC2)cc1` and `O=C(Nc1ccc(NC(=O)c2ccco2)cc1Cl)c1ccccc1` are the same in IFI: 0% for the first, 0% for the second.

Compared with `CC[n+]1c(C=C2Sc3ccccc3N2CCO)sc2ccccc21`, `Cn1c(=O)c(Cl)c2c3c(c(Cl)ccc31)C(=O)c1ccccc1-2` is lower in IFI: 4.69% for the first, 3.03% for the second.

First: Cc1c(Cl)cccc1NC(=S)N(CCCN(C)c1ccccc1)Cc1cccn1Cc1ccc(Cl)cc1
Second: CN(C)c1oc(-c2ccc(Cl)cc2Cl)nc1[P+](c1ccccc1)(c1ccccc1)c1ccccc1
The IFI of the first is lower: 6.45% for the first, 20.4% for the second.

Going from `NCC(c1ccc(F)cc1)c1ccc(F)cc1` to `Nc1ccc(-c2nc3cc(Oc4ccc5[nH]c(-c6ccc(N)cc6)nc5c4)ccc3[nH]2)cc1`, the IFI rises from 0% to 15.4%.

Compared with `O=C1C(N2CCCCC2)=C(N2CCCCC2)C(=O)c2ccccc21`, `Clc1ccccc1-c1nc([P+](c2ccccc2)(c2ccccc2)c2ccccc2)c(N2CCOCC2)o1` is higher in IFI: 0% for the first, 25.9% for the second.

Compared with `CCOc1cc(-c2nc3c(=O)n(C)c(=O)nc-3n(C)n2)ccc1OC(C)C`, `CCOc1cc(-c2nnc3[nH]c(=O)n(C)c(=O)c3n2)ccc1OC(C)C` is lower in IFI: 30.8% for the first, 4.44% for the second.

Compared with `CCOc1ccc(-c2noc(-c3ccncc3)n2)cc1OCC`, `c1cncc(-c2nc3cc(-c4ccc5[nH]c(-c6cccnc6)nc5c4)ccc3[nH]2)c1` is higher in IFI: 0% for the first, 5.56% for the second.

First: O=C(Nc1cc(C(F)(F)F)cc(C(F)(F)F)c1)Nc1ccc2nnsc2c1
Second: O=C(c1cccc([N+](=O)[O-])c1)c1ccc(Cl)c(Cl)c1
The IFI of the first is higher: 12.8% for the first, 0% for the second.

Going from `C=CCSC1=NC2(CC(c3ccccc3)c3cc(Cl)c(O)cc3O2)CC(C)(C)N1` (configuration not stated) to `Nc1ccc(-c2nc3cc(Oc4ccc(Oc5ccc6[nH]c(-c7ccc(N)cc7)nc6c5)cc4)ccc3[nH]2)cc1`, the IFI rises from 0% to 5.8%.
